From ChEMBL document CHEMBL3988442, “University of Dundee, Small-Polar-MMV Screening Library” (2021)

Legend:
[1] = molecular target: T1, Aspartate--tRNA(Asp/Asn) ligase (Mycobacterium tuberculosis (strain ATCC 25618 / H37Rv)) (UniProt P9WFW3); experiment: Assay for Asp RNA synthetase-1 from Mycobacterium tuberculosis; assay type: functional; set-up: scale not given: direction of the effect not stated beside the values; details: 30 µM; further: in the data most compounds retested in dose-response had high values
T1 sequence (whole entry): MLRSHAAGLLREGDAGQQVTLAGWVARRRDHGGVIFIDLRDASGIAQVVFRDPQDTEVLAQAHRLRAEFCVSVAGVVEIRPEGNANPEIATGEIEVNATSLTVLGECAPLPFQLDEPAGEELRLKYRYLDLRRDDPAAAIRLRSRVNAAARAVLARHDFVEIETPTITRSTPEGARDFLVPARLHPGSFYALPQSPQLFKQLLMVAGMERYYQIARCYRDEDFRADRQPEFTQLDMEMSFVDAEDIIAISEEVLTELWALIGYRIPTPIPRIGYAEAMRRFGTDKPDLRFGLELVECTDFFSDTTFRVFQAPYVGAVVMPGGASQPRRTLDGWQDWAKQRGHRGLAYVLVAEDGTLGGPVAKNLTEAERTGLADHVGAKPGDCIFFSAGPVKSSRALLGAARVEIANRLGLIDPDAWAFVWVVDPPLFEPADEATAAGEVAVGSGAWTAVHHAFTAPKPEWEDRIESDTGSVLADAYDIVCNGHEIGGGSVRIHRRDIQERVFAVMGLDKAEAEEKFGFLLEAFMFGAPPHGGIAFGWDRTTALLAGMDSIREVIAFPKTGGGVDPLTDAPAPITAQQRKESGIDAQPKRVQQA

[2] = molecular target: Shiga toxin 2 (Escherichia coli O157:H7) (UniProt P09385+P09386); experiment: E. coli 0.157:H7 Shiga Toxin SOP - stx2 screening assay; assay type: functional; set-up: scale not given: direction of the effect not stated beside the values; details: 30 µM

Row | SMILES | Percent Effect [1] [%] | Percent Effect [2] [%]
1 | Cc1nc(C)n(CC2CCCN2Cc2nc(-c3cccs3)no2)n1 (stereo not drawn) | -2.77 | 29.7
2 | Cc1nc(C)n(CC2CCCN2Cc2nc3ccccc3nc2C)n1 (stereo not drawn) | -11.8 | -7.98
3 | CCCn1c(C)c(CC(=O)NC)c2c1CC(C)(C)CC2=O | -1.07 | -13.3
4 | Cc1nn2c(N3CCC(O)CC3)cc(-c3ccccc3)nc2c1C | 1.19 | 7.56
5 | CNc1cc(C)nc(C2CN(Cc3ccc(C)nc3)CCO2)c1 (stereo not drawn) | 0.61 | 3.79
6 | CC(=O)Nc1nc(C(=O)N2CCCC(c3cc(C)[nH]n3)C2)cs1 (stereo not drawn) | 0.141 | -12.2
7 | O=C1CCc2cc(C(=O)NCc3ccc(-n4cncn4)nc3)ccc2N1 | -5.04 | 3.55
8 | Nc1nccc(-c2c[nH]nc2C2CCCCC2)n1 | 6.92 | -26.9
9 | Cc1cnc(Nc2nccnc2C2CCN(C)CC2)s1 | -3.37 | -20.6
10 | COC(=O)c1sccc1S(=O)(=O)NCC1(O)CCOc2ccccc21 (stereo not drawn) | -2.1 | 6.1
11 | CCCC(C)(C)NC(=O)c1ccc(CC2CC(=O)NC2=O)cc1 (stereo not drawn) | -0.604 | -9.64
12 | CSc1ncccc1C(=O)N1CCC(c2nc3c(C)cccc3[nH]2)CC1 | 3.63 | -17.2
13 | CCN(CC)C(=O)Cn1ccc2cc(NC(=O)C3CC3)ccc21 | -1.5 | -4.48
14 | Cc1nc(C)n(CC2CCCN2CCCc2ccccc2)n1 (stereo not drawn) | 0.747 | -14.3
15 | O=C(NCCN1CCNCC1)c1c(O)c2ccccc2[nH]c1=O | -0.319 | -77.4
16 | CC(=O)c1cc(CC(=O)NCc2c(F)cccc2F)cs1 | -0.993 | 4.94
17 | OCC1CCCN1c1cc(NCCc2c[nH]c3ccccc23)ncn1 (stereo not drawn) | 11.5 | -28.9
18 | CCOc1cc(C)nc(N2CCN(Cc3nccn3C)CC2)n1 | -4.49 | 5.04
19 | Cn1c(C2CC2)nc2c1CCN(CC(=O)Nc1nncs1)C2 | 7.07 | -9.76
